We go through 100 compounds from PubChem BioAssay AID1239 (SRMLSC, 2008).

The structures appear in SMILES notation. Hit rate of the full screen: of about 190,000 compounds, about 3,100 (1.6%) were called active. Cut-off read from the data, not from the text of the source: active = fold change above about 3.3; inconclusive = no clear call, values can overlap the other calls; inactive = below that. The full list was thinned out, with actives kept by preference.

A short description of the experiment: NF-kB upregulation, human neuronal cells – cell-based, HTS, primary screen (AID 1239). As to conditions: NF-kB reporter expression, at 12.5 µM, stronger effect = higher value.
Consider `CNC(=S)N1N=C(c2ccccc2)CC1c1ccc(Br)cc1` (stereo not given), for which the fold change was 1.3 (inactive).
With `Nc1ccc(-c2nnc(-c3ccc(-c4ccccc4)cc3)o2)cc1`, the fold change is 1.31 (inactive).
Consider `CCN1CCN(CC(=O)Nc2sc3c(c2C#N)CCC3)CC1`, for which the fold change was 1.03 (inactive).
Turning to `Cc1cccc(NC(=O)/C=C/c2ccc3c(c2)OCO3)n1`, the fold change is 8.04 (active).
Consider `Cc1cc(=O)n2[nH]c(-c3sccc3-n3c(C)ccc3C)cc2n1`, for which the fold change was 1.08 (inactive).
Under `O=C(OCC(=O)c1c[nH]c2ccccc12)c1cccc(O)c1` stands 5.31 (active); under `O=C(NCc1cccnc1)c1cccc(-c2cc3ccccc3oc2=O)c1`, 0.93 (inactive); under `CCOc1ccc2nc(SC(CC)C(=O)Nc3cc(C)on3)sc2c1` (stereo not given), 0.94 (inactive).
Consider `O=C(CCC1CCCN(Cc2ccc(O)c(Cl)c2)C1)NCc1ccccc1F` (stereo not given), for which the fold change was 1.07 (inactive).
Under `O=C(c1ccc(F)cc1)N1CCCC(c2nc(-c3cccs3)no2)C1` (stereo not given) stands 0.86 (inactive); under `COc1ccccc1Cn1c(C)nnc1-c1cnn(C)c1N`, 1.41 (inactive); under `COc1ccc2nc(Nc3nc(-c4cc5ccccc5oc4=O)cs3)sc2c1`, 1.2 (inactive).
Regarding `CCOc1cccc(/C=C/c2ccc3ccccc3n2)c1OC(C)=O`, the fold change is 4.82 (active).
Under `O=C(Nc1nc2ccc(S(=O)(=O)N3CCCC3)cc2s1)C1CCCO1` (stereo not given) stands 0.92 (inactive).
Under `COc1ccc(OC)c(C(=O)c2ccc(C(=O)N3CCN(Cc4csc(C)n4)CC3)cc2)c1` stands 1.07 (inactive); under `CCn1nnnc1SCC(=O)c1ccc(C)cc1C`, 3.65 (active); under `CCn1cc(CN2CCCC(CNS(=O)(=O)Cc3ccccc3)C2)cn1` (stereo not given), 0.89 (inactive).
In the case of `CC(C)C(=O)Nc1ccc2c(c1)oc1ccccc12`, the fold change was 4.71 (active).
With `CN1CCN(CC#CCC2(O)c3ccccc3-c3ccccc32)CC1`, the fold change is 1.01 (inactive).
Regarding `COc1ccc2c3c(c(=O)oc2c1OCC(=O)C(C)(C)C)CCCC3`, the fold change was 1.12 (inactive).
Next, `CC(=O)NC1C(Oc2ccc(C=O)cc2)OC(COC(C)=O)C(OC(C)=O)C1OC(C)=O` (stereo not given): 1.36 (inactive).
Turning to `COCCNc1nc(N)c([N+](=O)[O-])c(NCCO)n1`, the fold change was 0.91 (inactive).
Next, `CCc1ccc(-c2nn(-c3ccccc3)cc2CSC(=N)N)cc1`: 6.66 (active); `CC(C)(C)NC(=O)Cn1cnc2cc([N+](=O)[O-])ccc2c1=O`: 1.11 (inactive).
Regarding `O=C(Nc1cccc([N+](=O)[O-])c1)Nc1ccc(Cl)cn1`, the fold change is 0.9 (inactive).
Under `COc1ccc(C(=O)Nc2ccc(F)cc2F)cc1` stands 3.39 (active); under `O=C(NC1CCCC1)c1ccc(Br)s1`, 1.12 (inactive).
Regarding `CC1CN(CCOc2ccccc2[N+](=O)[O-])CC(C)O1` (stereo not given), the fold change is 1.22 (inactive).
Next, `CCN(CC)C(=O)c1sc2nc(-c3ccccc3)ccc2c1N`: 7.06 (active); `O=C(Nc1nnc(CCc2ccccc2)s1)C1CCCO1` (stereo not given): 1.38 (inactive).
With `COc1cccc(-c2nc(S(=O)(=O)c3ccccc3)c(N3CCOCC3)o2)c1`, the fold change is 1.11 (inactive).
Turning to `O=C(c1cnn(-c2ccc(Cl)cc2)c1)c1ccccc1O`, the fold change was 6.38 (active).
Under `Fc1ccccc1N=C1Nc2cccc3cccc1c23` stands 0.99 (inactive).
Consider `Cc1nnc(SC(C(=O)Nc2cc(Cl)cc(Cl)c2)c2ccccc2)[nH]c1=O` (stereo not given), for which the fold change is 1.02 (inactive).
Consider `CC(=O)Nc1ccc(NC(=O)CN2CCCC(C)C2)c(Cl)c1` (stereo not given), for which the fold change was 4.21 (active).
Next, `COc1cc(/C=N\Nc2ccc([N+](=O)[O-])cn2)ccc1OCC(=O)O`: 1.24 (inactive); `CC(C(=O)NCC1CCCCC1)N(C)Cc1cccc(Cl)c1` (stereo not given): 1.18 (inactive).
Under `O=C(Nc1ccn(Cc2ccccc2)n1)c1n[nH]c([N+](=O)[O-])c1Cl` stands 3.79 (active); under `COc1ccc(NC(=O)CSc2nc(C)cs2)cc1`, 1.38 (inactive); under `C=C(C)CNC(=S)N/N=C/c1ccccc1OCC(=O)O`, 1.35 (inactive).
Under `COc1ccccc1N(C)S(=O)(=O)c1ccc(Cl)c(C(=O)N2CCC(C(N)=O)CC2)c1` stands 1.12 (inactive); under `CC(C)c1ccc(NC(=O)NC2CCCCC2)cc1`, 5.47 (active); under `Cc1ccc2c(=O)oc(N(C)C)nc2c1`, 0.93 (inactive).
As for `Clc1ccc(-c2nnc(SCc3nc4ccccc4s3)o2)cc1`, the fold change was 1.18 (inactive).
For `O=C(/C=C/c1ccc(Cl)cc1)Nc1ccc(Br)cn1`, the fold change is 1.07 (inactive).
Next, `Cc1cc(NC(=O)Nc2ccccc2[N+](=O)[O-])no1`: 1.12 (inactive).
Take `CN(C)c1ccc(C=C2C(=O)OC3(CCCC3)OC2=O)cc1`: the fold change was 1.03 (inactive).
As to `CN(C)C(CNC(=O)c1cccc(C#N)c1)c1ccco1` (stereo not given), the fold change was 1.15 (inactive).
Under `CC(C)OC(=O)CN1CCN(c2ccc(Cl)cc2)CC1` stands 1.18 (inactive); under `Cc1nn(C)c(C)c1S(=O)(=O)N1CCC(CO)(Cc2ccc(Cl)cc2)CC1`, 0.97 (inactive); under `Cc1ccc2nc(COc3ccc(N(C)S(=O)(=O)c4ccccc4)cc3)cc(=O)n2c1`, 1.11 (inactive).
Next, `COc1ccc(NC(C)=O)cc1NC(=O)CN1CCN(C2c3ccccc3-c3ccccc32)CC1`: 3.62 (active); `O=C1C2C3C=CC(C3)C2C(=O)N1c1ccc(-c2nc3ccccc3c(=O)o2)cc1` (stereo not given): 1.08 (inactive).
Under `CC(C)N1CCC(=NNc2ccc([N+](=O)[O-])cc2S(=O)(=O)N2CCOCC2)CC1` stands 1.19 (inactive); under `CC(C)(C)n1ncc2c(=O)n(Cc3ccc(Cl)cc3)cnc21`, 1.03 (inactive).
Turning to `CCCCCC(=O)Nc1ccc(C(=O)N/N=C/c2ccc([N+](=O)[O-])cc2)cc1`, the fold change is 1.05 (inactive).
Under `CC1CCCN(CC(O)COc2ccc3c(c2)OCO3)C1` (stereo not given) stands 1.2 (inactive).
Consider `O=C(Nc1cccc(Cl)c1N1CCOCC1)c1ccc2c(c1)OCCO2`, for which the fold change is 0.72 (inactive).
Next, `COc1cccc(C(=O)Nc2ccc(NC(=O)c3ccco3)cn2)c1`: 1.03 (inactive).
As to `Cc1ccc(NC(=O)Nc2ccc3oc(C)nc3c2)cc1`, the fold change was 5.03 (active).
Under `O=C(Nc1ccc(Cl)cc1)C1c2cccc[n+]2CC(=O)N1Cc1ccc2c(c1)OCO2` (stereo not given) stands 1.64 (inactive); under `COc1ccc(C2COC(=O)C2=N)c(NC(=O)c2ccccc2)c1` (stereo not given), 1.02 (inactive).
Next, `CCCCC(O)(CCCC)C(=O)NN(C(=O)CCl)c1ccccc1`: 4.9 (active); `CCn1c(SCC(=O)N(C)C2CCS(=O)(=O)C2)nnc1-c1cccs1` (stereo not given): 1.03 (inactive); `O=c1[nH]c(CN2CCOCC2)nc2cc(Cl)ccc12`: 1.04 (inactive).
In the case of `COc1cccc(C(=O)NNC(=O)c2ccccc2Br)c1`, the fold change is 1.05 (inactive).
For the compound `COc1ccc(OCCCC(=O)NCCc2ccccc2)cc1`, the fold change is 1.08 (inactive).
In the case of `CCOc1cc(NC(=S)NCc2ccco2)c(OCC)cc1NC(=O)c1ccco1`, the fold change was 1.12 (inactive).
Turning to `COC(=O)c1ccc(CN2CCC(CO)(Cc3ccc(OC)cc3)CC2)cc1`, the fold change was 1.33 (inactive).
Next, `COc1cc(NC(=S)N2CCCC(C)C2)cc(OC)c1OC` (stereo not given): 1.11 (inactive); `C=CCn1c(CCNC(=O)c2ccccc2F)nnc1SCC(=O)Nc1ccc(OC)cc1`: 1.12 (inactive).
For the compound `Cc1cc(NC(=O)CSCc2ccccc2C)no1`, the fold change is 1.25 (inactive).
For `O=C(N/N=C/c1cc2c(cc1Br)OCO2)C1COc2ccccc2O1` (stereo not given), the fold change was 1.55 (inactive).
For the compound `CC(=O)c1sc(N/N=C\c2ccc(C)cc2)nc1C`, the fold change was 2.4 (inactive).
In the case of `O=C(CSc1cccc[n+]1[O-])c1ccc(-c2ccccc2)cc1`, the fold change is 2.45 (inactive).
As to `COc1cccc(CNC(=O)CCC2CCCN(C(=O)c3ccoc3C)C2)c1` (stereo not given), the fold change is 1.11 (inactive).
For `CCOC(=O)CSc1nc(C)cc2c1C(=O)OC2`, the fold change was 1.43 (inactive).
For `O=Cc1ccc(Oc2cccc(C(F)(F)F)c2)nc1`, the fold change is 1.2 (inactive).
Next, `COC(=O)c1c(NC(=O)CCCC(=O)O)sc2c1CCCCC2`: 0.98 (inactive); `CC(NC(=O)COC(=O)c1ccc(Cl)cc1O)c1ccc(F)cc1` (stereo not given): 1.15 (inactive); `CSc1ccccc1NC(=O)CN(C)CC(=O)Nc1ccc(Cl)cc1[N+](=O)[O-]`: 1.29 (inactive).
Next, `CC(C(=O)O)n1cnc2sc3c(c2c1=O)CCCC3` (stereo not given): 1.12 (inactive); `c1cnc(Nc2nc(-c3ccc4ccccc4c3)cs2)nc1`: 2.23 (inactive).
Next, `CC(C)C(=O)Nc1cccc(C(=O)Nc2ccc3c(c2)OCO3)c1`: 4.07 (active).
In the case of `CC1CC(C)CN(S(=O)(=O)c2ccc(C(=O)NN3CCOCC3)cc2)C1` (stereo not given), the fold change was 1.27 (inactive).
Next, `COC(=O)CSc1nc(C)c2ccc(OC)cc2n1`: 1.13 (inactive).
Under `CC(C)CC(=O)N/C(N)=N/c1nc2ccccc2s1` stands 8.73 (active); under `Cc1cc(C(C)(C)C)cc(C)c1N`, 1.01 (inactive).
Consider `Cc1ccc(N(NC(=O)C(C)(C)O)C(=O)c2ccccc2)cc1C`, for which the fold change is 1.37 (inactive).
`CC(C)(C)C1CCC(C(=O)Nc2cccnc2)CC1` (stereo not given): the fold change was 0.97 (inactive).
Next, `COc1ccc(CCNC(=O)CC2SC(=Nc3cc(C)cc(C)c3)NC2=O)cc1OC` (stereo not given): 0.95 (inactive); `Cc1cccc(NC(=O)Nc2ccc3c(c2)OCO3)n1`: 4.19 (active).
Regarding `CCOC(=O)CSc1ccccn1`, the fold change is 0.99 (inactive).
Under `NC(=O)c1ccc(NC(=O)COC(=O)C(Cc2ccccc2)NC(=O)c2ccccc2)cc1` (stereo not given) stands 0.99 (inactive).
For `Cc1cccc(NC(=S)NCCc2ccc(F)cc2)c1C`, the fold change was 1.04 (inactive).
Turning to `C/[N+]([O-])=C\c1ccc([N+](=O)[O-])o1`, the fold change is 0.83 (inactive).
Under `Cc1ccccc1NC(=O)Cn1c(=O)n(CC2CCCO2)c(=O)c2ccccc21` (stereo not given) stands 0.98 (inactive); under `O=C(Nc1ccc2oc(-c3ccccc3F)nc2c1)c1ccco1`, 5.05 (active).
In the case of `CCOc1cccc(/C=N/N2C(=O)CSC2=S)c1O`, the fold change is 1.38 (inactive).
Under `COc1ccccc1NC(=S)N1CCC(NC(=O)C23CC4CC(CC(C4)C2)C3)CC1` stands 0.97 (inactive).
